Test results published in PubChem BioAssay (NCI).
Where “and” joins values, the source holds several entries; their conditions need not be identical. Equal entries are not always repeated. This is part of a sample that, as a whole, favours compounds with a hit. Of some 83,000 tested, about 20% had one in any assay.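 Negative percent growth values reflect cell death: -40 means 40% of the cells present at the start died, and -100 means all died.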 Calls of active or inactive are those of the source. Rule for the calls: active = growth percent below 10; inactive = the rest.

Assays:
Assay in all cases: NCI-60 one-dose screen, 48 h (100 = growth as untreated, 0 = no growth, -100 = all killed)
Details in all cases: 10 µM unless noted
T-47D breast = system: T-47D breast
BT-549 breast = system: BT-549 breast
MDA-MB-435 melanoma = system: MDA-MB-435 melanoma
SW-620 colon = system: SW-620 colon
MCF7 breast = system: MCF7 breast
HCT-116 colon = system: HCT-116 colon
HCC-2998 colon = system: HCC-2998 colon
KM12 colon = system: KM12 colon

Row | SMILES | growth (T-47D breast) | growth (BT-549 breast) | growth (MDA-MB-435 melanoma) | growth (SW-620 colon) | growth (MCF7 breast) | growth (HCT-116 colon) | growth (HCC-2998 colon) | growth (KM12 colon)
1 | O=C(O)Cc1cc(=O)[nH]n(-c2ccccc2)c1=O | 98.2% (inactive) | 103% (inactive) | 108% (inactive) | 108% (inactive) | 98.9% (inactive) | 101% (inactive) | 106% (inactive) | 107% (inactive)
2 | OCCCc1ccccc1 | 112% (inactive) | 101% (inactive) | 108% (inactive) | 107% (inactive) | 101% (inactive) | 99.5% (inactive) | 108% (inactive) | 109% (inactive)
3 | CN(C)C(=S)N(C)C | 98.5% (inactive) | 107% (inactive) | 112% (inactive) | 107% (inactive) | 107% (inactive) | 99.3% (inactive) | 103% (inactive) | 109% (inactive)
4 | CC(=O)Nc1ccc2oc(=O)ccc2c1 | 85.3% (inactive) | 89.8% (inactive) | 105% (inactive) | 107% (inactive) | 110% (inactive) | 86.5% (inactive) | 110% (inactive) | 100% (inactive)
5 | O=C(c1ccc(Cl)cc1)C1C(c2ccccc2)C1[N+](=O)[O-] (configuration not stated) | 89.3% (inactive) | 99.3% (inactive) | 114% (inactive) | 104% (inactive) | 96% (inactive) | 106% (inactive) | 96.9% (inactive) | 97.9% (inactive)
6 | O=C(c1ccccc1)C1(Br)CCCCC1 | 94.7% (inactive) | 105% (inactive) | 105% (inactive) | 105% (inactive) | 96% (inactive) | 104% (inactive) | 101% (inactive) | 104% (inactive)
7 | O=C(OCc1ccccc1)c1ccccc1 | 96% (inactive) and 87.9% (inactive) | 109% (inactive) and 102% (inactive) | 105% (inactive) and 112% (inactive) | 110% (inactive) and 105% (inactive) | 107% (inactive) and 94.3% (inactive) | 108% (inactive) and 93.7% (inactive) | 102% (inactive) and 93.9% (inactive) | 104% (inactive) and 102% (inactive)
8 | Clc1ccc(/C=C/c2ccc3ccccc3n2)cc1 | 18.6% (inactive) and 65.6% (inactive) and 52.5% (inactive) | 58.7% (inactive) and 107% (inactive) and 94.8% (inactive) | -38.5% (active) and 85.2% (inactive) and 92.6% (inactive) | 22.8% (inactive) and 108% (inactive) and 97.1% (inactive) | 15.1% (inactive) and 65.5% (inactive) and 67.1% (inactive) | 18.5% (inactive) and 77% (inactive) and 63.4% (inactive) | 7.83% (active) and 104% (inactive) and 91.5% (inactive) | 16.3% (inactive) and 97% (inactive) and 94.7% (inactive)
9 | NC(=O)Cc1nc(O)cc(=O)[nH]1 | 88.5% (inactive) | 109% (inactive) | 106% (inactive) | 104% (inactive) | 95.5% (inactive) | 110% (inactive) | 100% (inactive) | 106% (inactive)
10 | COC(=O)C(Cc1cn(C(C)=O)c2ccccc12)P(=O)(OC)OC (configuration not stated) | 105% (inactive) | 105% (inactive) | 99.5% (inactive) | 99.5% (inactive) | 101% (inactive) | 96.4% (inactive) | 103% (inactive) | 99.2% (inactive)
11 | COC(=O)c1ccccc1Cl | 94% (inactive) | 98.4% (inactive) | 103% (inactive) | 103% (inactive) | 99.6% (inactive) | 100% (inactive) | 105% (inactive) | 101% (inactive)
12 | CCOC(=O)c1ccncc1 | 95% (inactive) | 109% (inactive) | 107% (inactive) | 104% (inactive) | 97.9% (inactive) | 107% (inactive) | 105% (inactive) | 105% (inactive)
13 | CCOC(C)=N | 103% (inactive) | 108% (inactive) | 118% (inactive) | 107% (inactive) | 104% (inactive) | 95.1% (inactive) | 103% (inactive) | 111% (inactive)
14 | CCN(CC)C(=S)SCCO | 101% (inactive) | 144% (inactive) | 111% (inactive) | 106% (inactive) | 104% (inactive) | 107% (inactive) | 94.1% (inactive) | 105% (inactive)
